This is a sample that favours compounds with a hit; in the whole collection about 19% have one here.
KB-3-1 cytotox = kills parental KB-3-1 adenocarcinoma cells; Potency, µM (top dose mostly 46.1 µM), usual class: cytotoxic; KB-3-1 viability, CellTiter-Glo ATP luminescence, 72 h; actives 1.4% (n = 400,000); note: nearly all actives have a fitted effect of over 60% in size
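Parental KB-3-1 adenocarcinoma cells in phenol-red-free DMEM with 10% FBS were pin-treated with compounds at several concentrations, incubated 72 h at 37 °C, and viability read by CellTiter-Glo luminescence; concentration-effect curves were fitted after normalization.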
DT40 TDP1 CPT = growth inhibition of DT40 Tdp1-/-;hTDP1 cells with camptothecin (screen for TDP1 inhibitors). chicken DT40 Tdp1-/-;hTDP1 cells + 20 nM CPT, ATP luminescence, 48 h. Potency, µM (series often up to 46.2 µM), for inactives: at the highest dose activity change, negative = growth inhibition, hits mostly inhibitors. actives 12% (n = 420,000). AID 686979; note: nearly all actives have a fitted effect of over 55% in size
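Chicken DT40 Tdp1-/- cells stably complemented with human TDP1 were seeded at 400 cells/well in medium containing 20 nM camptothecin, exposed to pin-transferred compounds, and grown at 37 °C for at least 48 hr. Viability was read as ATP luminescence.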
HT1080 IDH1KD tx = kills HT-1080 cells with IDH1 knockdown | HT-1080 IDH1 knockdown viability, ATP luminescence, 48 h | AID 686971 | actives 2% (n = 360,000) | Potency, µM (doses to about 46.1 µM), without a hit: top-dose activity, negative = toxicity, actives largely listed as cytotoxic;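 note: 0% = DMSO wells and -100% = cell-free medium wells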
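After a 2 h attachment period, IDH1KD HT-1080 cells took pin-transferred compound for 48 h at 37 °C; ATP-based luminescence after 10 min room-temperature reagent incubation reported viability.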
HT1080NT lethal = kills 2HG-producing HT-1080-NT fibrosarcoma cells. AID 686970. Potency, µM (top dose mostly 46.1 µM), for the others: at the highest dose activity, negative = less viability, actives largely listed as cytotoxic. actives 1.6% (n = 360,000). HT-1080-NT fibrosarcoma viability, CellTiter-Glo ATP luminescence, 48 h;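 note: NT is the 2HG producing partner of a matched IDH1 knockdown line; 0% = DMSO-treated cells and -100% = media-only wells without cells; nearly all actives have a fitted effect of over 55% in size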
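Fibrosarcoma NT cells, 750 per well in 5% FBS RPMI, were exposed to compound for 48 hours. Viability: CellTiter-Glo luminescence.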
KB-V1 MDR tox = kills drug-selected multidrug resistant KB-V1 cells; KB-V1 MDR cells viability, CellTiter-Glo, 72 h; Potency, µM (top dose mostly 46.1 µM), usual class: cytotoxic; actives 3.4% (n = 400,000); AID 1347076; note: nearly all actives have a fitted effect of over 60% in size
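Readout: CellTiter-Glo luminescence, 10 min after addition. Cells: KB-V1 MDR subline, 72 h at 37 degrees C with compound. Analysis: corrected, normalized data fitted to concentration-effect curves.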
DT40 TDP1 no CPT = qHTS for Inhibitors of human tyrosyl-DNA phosphodiesterase 1 (TDP1): qHTS in cells in absence of CPT; DT40 Tdp1-/- hTDP1 cells, no CPT, ATP luminescence, 48 h; actives 15% (n = 420,000); AID 686978, 2013; Potency, µM (top dose mostly 46.2 µM), for the others: at the top dose activity change, negative = growth inhibition, hits mostly inhibitors; note: nearly all actives have a fitted effect of over 55% in size
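Luminescent ATP content (CellTiter-Glo) served as the growth readout. Knockout chicken DT40 cells expressing human TDP1 were exposed to compounds without camptothecin for a minimum 48 hr at 37 °C.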
The depositor's hits bear a star; i = inactive; ? = inconclusive; . = not tested or not shown; ! = not confirmed by another sample. Calls come from the whole dose curve; as a rule, active = well fitted curve in the direction sought with a large enough effect; inconclusive = small, poorly fitted or top-dose-only effect, or another doubt; inactive = no such curve, though single readings can be large; an effect the other way counts as inactive or inconclusive. Unless noted, % is set by controls: 0 for no effect and ±100 for the full control effect; potency is the fitted concentration of half-maximal effect.

SMILES | KB-3-1 cytotox | DT40 TDP1 CPT | HT1080 IDH1KD tx | HT1080NT lethal | KB-V1 MDR tox | DT40 TDP1 no CPT
Cc1ccsc1C1C(C(=O)O)c2ccccc2C(=O)N1C (stereo not drawn) | i | 0.3% | 2.8% | 5.5% | i | -17.8%
Cc1ccccc1NC(=O)Cc1nnc(SCC(=O)NC2CCCCC2)n1C | i | -3.7% | 10.3% | 19.6% | i | ?
CCCCCc1nnc(NC(=O)CN2C(=O)C3CCCCC3C2=O)s1 (stereo not drawn) | i | 12.0% | -1.1% | -5.1% | i | 12.3%
C=CCC(C#Cc1ccc(C)cc1)N(CC)CC (stereo not drawn) | i | -26.5% | 21.6% | 14.4% | i | -31.0%
Cc1ccc(COc2ccsc2C(=O)NN)cc1 | i | 3.5% | -7.8% | -14.8% | i | ?
COc1ccc([C@H]2CC(=O)C=C(c3cccc(OC)c3OC)C2)cc1OC | i | ? | -9.1% | -0.3% | i | 23.1µM*
CCN(Cc1ccccc1)C(c1cccs1)c1nnnn1C1CCCCC1 (stereo not drawn) | i | ? | ? | ? | i | 29.1µM*
O=C(CNC(=O)c1ccc(Br)o1)Nc1cccc(-c2cnc3ccccc3n2)c1 | i | ? | ? | ? | i | 7.31µM*
CC(C)Oc1ccc(CNC(=O)c2cc(S(=O)(=O)N3CCOCC3)cn2C)cc1 | i | 14.3% | 2.8% | -0.5% | i | 17.3%
Cc1ccc(NC(=S)Nc2ccc(F)cc2)c(C)c1 | i | -11.0% | 5.7% | 5.8% | i | -23.9%
CCOc1cccc(C(=O)Nc2ccncc2)c1 | i | 23.1µM* | -13.3% | ? | ? | ?
C/C(=N/NC(=S)Nc1cccc(C)c1)c1cccc([N+](=O)[O-])c1 | i | 11.6µM* | 1.3% | -3.9% | ? | 13µM*
Clc1ccc(-c2nc3ccc(Cl)cn3c2Cc2ccccc2)cc1 | i | ? | 8.8% | -0.1% | i | ?
CC(=O)c1ccc(OCCCC(=O)Nc2ccc(Cl)c(S(=O)(=O)N3CCOCC3)c2)cc1 | ? | 16.4µM* | -17.4% | -5.3% | i | 20.6µM*
C=CC(=O)Oc1ccc(N2Cc3ccccc3C2=O)cc1 | i | 3.66µM* | -6.3% | 0.8% | i | 4.61µM*
N=c1n(Cc2ccccc2)c2ccccc2n1CC(O)COc1ccccc1 (stereo not drawn) | 20.6µM* | 7.31µM* | ? | ? | 20.6µM* | 6.51µM*
CCOc1ccc(NCc2nnc(SCc3ccc(Cl)cc3)n2-c2ccccc2)cc1 | ? | ? | -19.5% | -9.4% | 4.61µM* | 29.1µM*
C[C@@H]1CCCCO[C@H](CN(C)S(=O)(=O)c2cccs2)[C@@H](C)CN([C@H](C)CO)C(=O)c2cc(NC(=O)C3CCCCC3)ccc2O1 | i | 18.4µM* | -0.1% | -1.0% | i | 25.9µM*
CCN(CC)c1ccc2c(-c3ccc(S(=O)(=O)O)cc3S(=O)(=O)[O-])c3ccc(=[N+](CC)CC)cc-3oc2c1 | ? | ? | ? | ? | ? | 7.31µM*
CCCc1[nH]nc2c1C(c1ccsc1)C(C#N)=C(N)O2 (stereo not drawn) | i | 16.4µM* | 20.6µM* | ? | i | ?
O=[N+]([O-])c1cccc2[nH]cnc12 | i | 1.5% | . | . | i | -2.0%
COCCn1c(=O)[nH]c(=O)c2c1nc(-c1ccc(-c3ccc(Cl)cc3[N+](=O)[O-])o1)n2Cc1ccccc1 | ? | 16.4µM* | ? | ? | 23.1µM* | 23.1µM*
O=C(c1ccco1)N1CCN(c2ccc(Cl)c(Cl)c2)CC1 | i | 20.6µM* | -12.1% | -4.3% | ? | 14.6µM*
Cc1ccccc1CN1[C@@H](C(C)C)COCCS1(=O)=O | i | -7.6% | -4.7% | -5.5% | i | -7.5%
CS(=O)(=O)c1ccc(S(=O)CC(=O)OCc2ccccc2)c([N+](=O)[O-])c1 (stereo not drawn) | i | 0.231µM* | 4.11µM* | 5.8µM* | i | 0.326µM*

Bioassay records deposited in PubChem by National Center for Advancing Translational Sciences (NCATS).
